Consider 39 compounds from PubChem BioAssay (NCI).

Where “and” joins values, the source holds several entries; their conditions need not be identical. Equal entries are not always repeated. The panel holds about 83,000 compounds, 20% with a hit somewhere; the sample as a whole holds those more often.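 In brief: 96-well plates, 48 h treatment, single concentration, percent growth endpoint.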 Calls of active or inactive are those of the source. How the source made its calls: active means growth percent below 10; inactive means the rest.

The test has as its system HL-60(TB) leukemia. The experiment in a line: NCI-60 one-dose screen, 48 h (100 = growth as untreated, 0 = no growth, -100 = all killed). The note with it: 10 µM unless noted.
`COC(=O)[C@]12CC[C@@H](C)[C@H](C)[C@@H]1C1=CC[C@@H]3[C@@]4(C)CC(=O)[C@H](OC(=O)c5ccco5)[C@@]5(C)COC(=C45)C[C@@]3(C)[C@]1(C)CC2`: the growth is 24.6% (inactive).
To `c1ccc(OCC[P+](c2ccccc2)(c2ccccc2)c2ccccc2)cc1` belongs -19.4% (active); to `Cc1nc(NC(=O)N2CCC[C@H]2C(N)=O)sc1-c1ccnc(C(C)(C)C(F)(F)F)c1`, 24% (inactive); to `COc1ccc(-c2ccc(C)n2-c2ccc(-c3nc4ccccc4s3)cc2)cc1`, 53.5% (inactive).
The value for `CCCCCCCCCCCCCCCC[N+](C)(C)CCN(Cc1ccc(OC)cc1)c1ncccn1` was -52.7% (active) and -2.88% (active); that for `CN(C)c1ccc2nc3ccc(=[N+](C)C)cc-3sc2c1` was 0.249% (active) and -38.6% (active) and 19.8% (inactive); that for `Clc1ccc(-n2cnc3c(Cl)ncnc32)cc1Cl` was 45.7% (inactive).
To `COc1ccc(-c2nc3sc(C)nn3c2-c2nc3cc(C)c(C)cc3[nH]2)cc1` belongs 112% (inactive); to `CCN(CC)C(=O)/C=C(/C)c1ccccc1`, 101% (inactive); to `CCCCc1ccc(Nc2ccc(Nc3ccc(CCCC)cc3S(=O)(=O)O)c3c2C(=O)c2ccccc2C3=O)c(S(=O)(=O)O)c1`, 96% (inactive).
With `O=C1/C(=C/c2ccc(Cl)cc2)COc2ccc(O)cc21`, the growth was -11.3% (active).
The value for `O=C1NC(=C(Cl)Cl)/C(=N/S(=O)(=O)N2CCC(C3(C(F)(F)F)N=N3)CC2)N1` was 77% (inactive); that for `CN1CCN(Cn2nc(-c3cc(F)c(Cl)cc3Cl)n(/N=C/c3ccc(N(C)C)cc3)c2=S)CC1` was 83.1% (inactive).
To `Cc1nc2c(=O)[nH]c(=S)[nH]c2[nH]c1=O` belongs 75.3% (inactive) and 96.3% (inactive); to `CC1=CC[C@@H]2C(C)(C)[C@@H](O)CC[C@@]2(C)[C@@H]1COc1ccc2ccc(=O)oc2c1`, 76.7% (inactive).
Take `O=C(Nc1ccc(CN2CCOCC2)cc1)c1ccc(-c2cc(Cl)ccc2Cl)o1`: the growth was 28.8% (inactive).
To `Cc1cc(C(=O)CSc2nc3ccccc3c(=O)[nH]2)c(C)n1C` belongs 102% (inactive); to `Oc1ccc(CN2CCC(N3CCCCC3)CC2)c2cccnc12`, 28.2% (inactive); to `COc1ccc2c(c1)sc1nc(-c3ccccc3)c(-c3ccc(O)c(OC)c3)n12`, 44.2% (inactive).
To `COc1ccc(OC)c(-c2nc(SCC(=O)c3ccc(C#N)cc3)[nH]c(=O)c2C#N)c1` belongs 106% (inactive); to `CCc1ccc(CCCC(=O)O)cc1`, 98.8% (inactive); to `NC(=O)Cc1nc(O)cc(=O)[nH]1`, 87.4% (inactive).
To `COc1ccc(Sc2ccc3[nH]c(=O)nc(N)c3c2)cc1` belongs 94.9% (inactive); to `ClCCn1cnc2c(SCc3ccccc3Cl)ncnc21`, 8.38% (active).
As for `C=C(C)[C@@H]1CC[C@]2(COCCC#N)CC[C@]3(C)[C@H](CC[C@@H]4[C@@]5(C)Cc6c([nH]c7ccccc67)C(C)(C)[C@@H]5CC[C@]43C)[C@@H]12`, the growth was 101% (inactive).
Regarding `COc1cccc(C2C(C#N)=C(N)Oc3cc4c(cc32)OCO4)c1` (centres undefined), the growth was -45% (active).
The value for `COc1ccc(Br)c2c1C(=O)CC2` was 151% (inactive).
Take `O=C1/C(=C/c2cccc(O)c2)COc2ccc(O)cc21`: the growth was 52.1% (inactive).
The value for `O=C1C=Cc2ccccc2/C1=C/c1nc(-c2ccccc2)oc1O` was 101% (inactive); that for `Cn1c(=O)c2c(nc3n2CCN(CCc2ccc(OCCN4CCOCC4)cc2)C3)n(C)c1=O` was 101% (inactive).
To `S=C(Nc1ccc(-c2nc(N3CCOCC3)c3cccn3n2)cc1)Nc1cccnc1` belongs 59.9% (inactive); to `CN([O-])c1nc(N(C)[O-])nc(N2CCOCC2)n1.CN([O-])c1nc(N(C)[OH2+])nc(N2CCOCC2)n1.[Fe+3]`, 93.8% [100 µM] (inactive); to `Cn1cc(-c2cnc3ccc(NC(=O)Nc4ccc(F)c(Br)c4)cc3n2)cn1`, 13.5% (inactive).
To `Cc1ccc(C(=O)N2C/C(=C/c3ccccc3)C(=O)/C(=C/c3ccccc3)C2)cc1` belongs 73.7% (inactive); to `CCCC(O)Cn1ncc(C(=O)OCC)c1NC(=O)NCc1ccccc1F` (centres undefined), 81.6% (inactive); to `N#CC1CCc2c(c(-c3cn[nH]c3C(F)(F)F)nc3c(F)cc4[nH]ncc4c23)C1` (centres undefined), 47% (inactive).
Regarding `CCOC(=O)c1ccc(NC(=O)c2nc(-c3cc(OC)c(OC)c(OC)c3)n(-c3ccc(Cl)cc3)n2)cc1`, the growth was 77.3% (inactive).
To `C=C(C)[C@@H]1CC[C@]2(C(N)=O)CC[C@]3(C)[C@H](CC[C@@H]4[C@@]5(C)CCCNC(C)(C)[C@@H]5CC[C@]43C)[C@@H]12` belongs 61.1% (inactive); to `CCN(CC)S(=O)(=O)c1ccc(OC)c(NC(=O)c2[nH]c(C)c3c2CCCCC3=O)c1`, 4.18% (active).
